Laboratory results: PubChem BioAssay (Tox21)
Inconclusive results are not listed. Activity calls are given as the source filed them. Unless noted, the call rests on the fitted dose curve; in most records, active means well fitted curve in the direction sought with a large enough effect in the repeat runs; inconclusive means weak or mixed curves; inactive means no such curve, though single readings can be large; an effect the other way counts as inactive or inconclusive.

Legend:
[1] = qHTS assay to identify aromatase inhibitors - cell viability counter screen (AID 743084);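 further: cells stimulated with testosterone during compound exposure; nearly all actives have a fitted effect of over 55% in size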; further: potency means the concentration at half of the fitted maximal effect
[2] = molecular target: Aryl hydrocarbon receptor (Homo sapiens) (UniProt P35869); experiment: qHTS assay to identify small molecule that activate the aryl hydrocarbon receptor (AhR) signaling pathway (AID 743085); further: nearly all actives have a fitted effect of over 15% in size; further: potency means the concentration at half of the fitted maximal effect;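 on activation: HG2L7.5c1 human HepG2 liver cells with stably integrated DRE-driven firefly reporter; series mostly up to about 70 µM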
Chain of Aryl hydrocarbon receptor (Homo sapiens) (P35869 whole entry, looked up): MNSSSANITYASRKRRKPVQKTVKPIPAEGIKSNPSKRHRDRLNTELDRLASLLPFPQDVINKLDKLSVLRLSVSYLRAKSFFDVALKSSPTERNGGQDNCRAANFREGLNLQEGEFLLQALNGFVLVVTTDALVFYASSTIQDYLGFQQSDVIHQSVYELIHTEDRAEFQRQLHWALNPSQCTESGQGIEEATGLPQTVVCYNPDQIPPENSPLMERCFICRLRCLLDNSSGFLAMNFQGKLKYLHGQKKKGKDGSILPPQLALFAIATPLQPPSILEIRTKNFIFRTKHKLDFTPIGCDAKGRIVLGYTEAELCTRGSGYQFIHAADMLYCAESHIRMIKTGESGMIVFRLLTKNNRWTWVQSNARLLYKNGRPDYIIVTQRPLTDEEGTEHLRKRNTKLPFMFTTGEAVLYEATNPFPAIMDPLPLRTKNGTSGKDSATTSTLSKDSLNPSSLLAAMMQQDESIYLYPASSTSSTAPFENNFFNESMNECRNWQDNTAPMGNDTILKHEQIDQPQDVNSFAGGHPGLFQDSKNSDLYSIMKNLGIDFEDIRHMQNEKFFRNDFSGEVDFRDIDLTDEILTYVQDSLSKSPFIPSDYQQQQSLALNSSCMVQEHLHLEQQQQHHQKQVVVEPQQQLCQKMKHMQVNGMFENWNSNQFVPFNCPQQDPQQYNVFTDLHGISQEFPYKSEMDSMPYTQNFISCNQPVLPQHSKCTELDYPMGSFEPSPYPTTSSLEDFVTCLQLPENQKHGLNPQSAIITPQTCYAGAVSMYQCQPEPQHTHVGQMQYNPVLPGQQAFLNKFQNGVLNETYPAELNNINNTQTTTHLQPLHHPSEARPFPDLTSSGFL
Summary of the method: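 Compounds were tested in HepG2 hepatocellular carcinoma cells harbouring a stably integrated luciferase gene under control of 20 DREs. Increased reporter signal after 24 h treatment at 37C was taken as AhR activation.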

[3] = qHTS assay to identify small molecule that activate the aryl hydrocarbon receptor (AhR) signaling pathway - cell viability counter screen (AID 743086); further: nearly all actives have a fitted effect of over 45% in size; further: potency means the concentration at half of the fitted maximal effect
Summary of the method: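 HepG2-AhR-luc (HG2L7.5c1) cells, 4000/well, were preincubated 5 h at 37C, exposed to compound in qHTS format for 24 hr at 37C, then given CellTiter-Fluor for 30 min; viability was read as fluorescence in the reporter wells.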

[4] = molecular target: Peroxisome proliferator-activated receptor gamma (Homo sapiens) (UniProt P37231); experiment: qHTS assay to identify small molecule agonists of the peroxisome proliferator-activated receptor gamma (PPARg) signaling pathway (AID 743094; active means well fitted activation curve with a large enough effect in the signal ratio in the repeat runs, not every such curve was filed as active; the % refers to the signal ratio)
Chain of Peroxisome proliferator-activated receptor gamma (Homo sapiens) (P37231 whole entry, looked up): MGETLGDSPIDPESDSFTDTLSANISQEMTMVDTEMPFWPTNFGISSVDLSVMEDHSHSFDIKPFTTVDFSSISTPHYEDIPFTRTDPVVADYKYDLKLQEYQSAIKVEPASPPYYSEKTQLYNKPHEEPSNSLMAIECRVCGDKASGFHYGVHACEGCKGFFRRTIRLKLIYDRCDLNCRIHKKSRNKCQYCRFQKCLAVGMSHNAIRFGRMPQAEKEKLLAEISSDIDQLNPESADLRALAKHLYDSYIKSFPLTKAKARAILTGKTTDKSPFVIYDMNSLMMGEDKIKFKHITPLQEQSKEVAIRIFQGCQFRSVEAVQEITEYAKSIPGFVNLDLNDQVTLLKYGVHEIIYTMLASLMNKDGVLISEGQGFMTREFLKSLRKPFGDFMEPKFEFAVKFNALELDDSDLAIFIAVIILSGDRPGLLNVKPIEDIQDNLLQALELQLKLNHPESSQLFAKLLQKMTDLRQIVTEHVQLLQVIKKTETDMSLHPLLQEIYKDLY
Summary of the method: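 Agonist activity was taken from a beta-lactamase reporter (FRET substrate, 1 h at room temperature) in HEK293H cells carrying a PPARg UAS-bla construct. Compounds in DMSO were incubated 17 h at 37C after a 5 h cell pre-incubation.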

[5] = qHTS assay to identify small molecule antagonists of the peroxisome proliferator-activated receptor gamma (PPARg) signaling pathway - cell viability counter screen (AID 743194); further: nearly all actives have a fitted effect of over 55% in size
Summary of the method: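 PPARg-UAS-bla HEK293H cells were plated, rested 5 h at 37 C, then treated with compounds plus rosiglitazone (50 nM final) for 17 h at 37 C; viability was then read by CellTiter-Glo luminescence after 30 min at room temperature.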

[6] = qHTS assay for small molecule agonists of the antioxidant response element (ARE) signaling pathway (AID 743202; active means well fitted activation curve with a large enough effect in the signal ratio in the repeat runs, not every such curve was filed as active; the % refers to the signal ratio)
Summary of the method: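 Following a 16 h, 37 C exposure of reporter HepG2 cells (ARE-driven beta-lactamase, 2,000 cells/well) to compounds, FRET substrate was applied for 2 h at room temperature and fluorescence intensity recorded.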

[7] = qHTS assay for small molecule agonists of the antioxidant response element (ARE) signaling pathway - cell viability counter screen (AID 743203; calls by dose curve; further: nearly all actives have a fitted effect of over 55% in size)
Summary of the method: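 Viability counter screen: CellTiter-Glo luminescence, read after 30 min at room temperature, in ARE-bla HepG2 wells. Compound exposure lasted 16 h at 37C/5% CO2, following a 5 h pre-incubation of the cells after plating.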

[8] = qHTS assay for small molecule activators of the heat shock response signaling pathway - cell viability counter screen (AID 743209); further: nearly all actives have a fitted effect of over 50% in size
Summary of the method: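 Cytotoxicity counter screen run in the same wells as the heat-shock bla reporter assay: HeLa HSE-bla cells, 5 h compound exposure at 37 C, viability read by CellTiter-Glo luminescence.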

[9] = qHTS assay for small molecule activators of the heat shock response signaling pathway (AID 743210; active means well fitted activation curve with a large enough effect in the signal ratio in the repeat runs, with a control signal flat, not every such curve was filed as active; the % refers to the signal ratio; further: series mostly up to about 63 µM)
Summary of the method: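 Heat shock element–beta-lactamase HeLa reporter cells; qHTS with compounds for 5 h at 37 C; detection by FRET substrate fluorescence after 2.5 h at RT.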

[10] = molecular target: Peroxisome proliferator-activated receptor gamma (Homo sapiens) (UniProt P37231); experiment: qHTS assay to identify small molecule antagonists of the peroxisome proliferator-activated receptor gamma (PPARg) signaling pathway (AID 743191; calls by dose curve; further: nearly all actives have a fitted effect of over 30% in size; further: potency means the concentration at half of the fitted maximal effect)
Summary of the method: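 GeneBLAzer PPARg UAS-bla HEK293H cells carrying a UAS-driven beta-lactamase reporter were plated at 3000 cells/well, preincubated 5 h at 37C, then given compound for 17 h at 37C; LiveBLAzer B/G FRET substrate was read after 1 h at room temperature.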

Measured: Potency

CC1=C(Br)C(=O)C(Br)=C/C1=C(/c1ccccc1S(=O)(=O)O)c1cc(Br)c(O)c(Br)c1C
active: [1] 23.4 µM | [3] 18.6 µM
inactive: [2] | [4] | [5] | [6] | [7] | [8] | [9]

Cc1cscn1
inactive: [1] | [2] | [3] | [4] | [5] | [6] | [7] | [8] | [9]

C=COCC(C)C
inactive: [1] | [2] | [3] | [4] | [10] | [6] | [7] | [8] | [9]

CC1(C)S[C@@H]2[C@H](NC(=O)C(c3ccccc3)S(=O)(=O)O)C(=O)N2[C@H]1C(=O)O (some centres not stated)
inactive: [1] | [2] | [3] | [4] | [10] | [5] | [7] | [8] | [9]

CC(C)Nc1cccnc1N1CCN(C(=O)c2cc3cc(NS(C)(=O)=O)ccc3[nH]2)CC1
inactive: [1] | [2] | [3] | [4] | [10] | [5] | [7] | [8] | [9]

Cc1ccco1
inactive: [1] | [2] | [3] | [4] | [10] | [5] | [7] | [8] | [9]

C/C=C/C=C/C=O
inactive: [1] | [2] | [3] | [4] | [10] | [7] | [8] | [9]

O=C(O)C[C@H](NC(=O)OCc1ccccc1)C(=O)O
inactive: [1] | [2] | [3] | [4] | [10] | [5] | [9]

CCOC(=O)/C=C/C(=O)OCC
inactive: [1] | [2] | [3] | [4] | [10] | [7] | [8] | [9]

CCCCOc1ccc(OCCCN2CCOCC2)cc1
inactive: [1] | [2] | [3] | [4] | [10] | [5] | [7] | [8] | [9]

CCCCCCC(C)(C)C(=O)O
inactive: [1] | [2] | [3] | [4] | [10] | [6] | [7] | [8] | [9]

CN1CCCN=C1COC(=O)C(O)(c1ccccc1)C1CCCCC1 (configuration not stated)
inactive: [1] | [2] | [3] | [4] | [10] | [6] | [7] | [8] | [9]

CC1=C(CC=O)C(C)(C)CCC1
inactive: [1] | [2] | [3] | [4] | [5] | [6] | [7] | [8]

CC(=O)c1ccc([N+](=O)[O-])cc1
inactive: [1] | [2] | [3] | [4] | [10] | [6] | [7] | [8] | [9]

COc1ccccc1N1CCN(CCCCNC(=O)c2ccc(-c3ccc(C(C)=O)cc3)cc2)CC1
inactive: [1] | [2] | [3] | [4] | [10] | [5] | [7] | [8] | [9]

Cc1cc2c(OCC(CNC(C)(C)C)OC(=O)c3ccccc3)cccc2[nH]1 (configuration not stated)
inactive: [1] | [2] | [3] | [4] | [10] | [6] | [7] | [8] | [9]

CCCCC(CC)CN (configuration not stated)
inactive: [1] | [2] | [3] | [4] | [10] | [5] | [7] | [9]

CCCCCCCCCI
inactive: [1] | [2] | [3] | [4] | [10] | [6] | [7] | [8] | [9]

O=C(Cn1ccnc1[N+](=O)[O-])NCCO
inactive: [1] | [2] | [3] | [4] | [10] | [6] | [7] | [8] | [9]

CN1C(C(=O)Nc2ccccn2)=C(O)c2sccc2S1(=O)=O
inactive: [1] | [2] | [3] | [4] | [10] | [6] | [8]

Cc1ccc(C(C)(C)O)cc1
inactive: [1] | [2] | [3] | [4] | [10] | [6] | [8] | [9]

O=C(O)CCC(=O)C(=O)O
inactive: [1] | [2] | [3] | [4] | [5] | [6] | [7] | [8] | [9]

CC[N+](CC)(CCNC(=O)C(=O)NCC[N+](CC)(CC)Cc1ccccc1Cl)Cc1ccccc1Cl
inactive: [1] | [2] | [3] | [4] | [10] | [6] | [9]

C(=C\c1ccccc1)/c1ccccc1
active: [2] 76.3 µM
inactive: [1] | [3] | [4] | [10] | [8] | [9]

O=C(/C=C/c1ccc(O)c(O)c1)O[C@@H]1C[C@@](OC(=O)/C=C/c2ccc(O)c(O)c2)(C(=O)O)C[C@@H](O)[C@@H]1O
inactive: [1] | [2] | [3] | [4] | [10] | [5] | [8] | [9]

CC(C)(C)C(=O)C(=O)O
inactive: [1] | [2] | [3] | [4] | [10] | [5] | [7] | [8] | [9]

Nc1ccc(N=Nc2ccccc2)c(N)c1
inactive: [4] | [7] | [8]
active: [1] 30 µM | [2] 30 µM | [3] 26.7 µM | [10] 42.7 µM
